# Screening results from PubChem.
# Shown are actives, neighbours in structure and some others; about 6.9% of the full set was active somewhere.
# Beta cell apopt – beta cell apoptosis inhibition; INS-1E cytokine-induced death, ATP luminescence, 48 h; percent of positive-control rescue, neutral wells zero; protection from apoptosis, % (concentration not given with the values); 300,000 compounds, 0.8% hits;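 active = Every replicate reaches about 75%, or at least half do and their mean reaches it too, limit read from the data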;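 also: higher means more ATP so stronger rescue from cytokine killing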
# Mdm2-MdmX inh – human Mdm2/MdmX binding inhibition. 330,000 compounds, 3% hits. inhibition, % at 8 µM. O15151+Q00987. SaOS-2 split-luciferase Mdm2/MdmX complementation, luminescence;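 active = inhibition of at least 50% at 8 µM in the primary screen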
# Target sequence (O15151 whole entry, looked up): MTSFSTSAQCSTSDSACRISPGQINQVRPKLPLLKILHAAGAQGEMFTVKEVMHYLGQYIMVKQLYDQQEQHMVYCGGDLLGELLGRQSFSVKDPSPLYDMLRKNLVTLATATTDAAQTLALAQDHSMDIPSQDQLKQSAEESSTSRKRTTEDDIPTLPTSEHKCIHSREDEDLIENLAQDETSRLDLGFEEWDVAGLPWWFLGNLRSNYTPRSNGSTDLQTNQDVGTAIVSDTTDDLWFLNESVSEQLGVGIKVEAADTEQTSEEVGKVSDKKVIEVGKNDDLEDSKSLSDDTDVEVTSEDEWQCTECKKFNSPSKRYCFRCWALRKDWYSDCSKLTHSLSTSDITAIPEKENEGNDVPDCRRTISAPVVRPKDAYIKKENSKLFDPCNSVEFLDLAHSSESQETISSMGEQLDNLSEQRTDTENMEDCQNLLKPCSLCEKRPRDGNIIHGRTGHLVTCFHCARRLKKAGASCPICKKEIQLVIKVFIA
# Target sequence (Q00987 whole entry, looked up): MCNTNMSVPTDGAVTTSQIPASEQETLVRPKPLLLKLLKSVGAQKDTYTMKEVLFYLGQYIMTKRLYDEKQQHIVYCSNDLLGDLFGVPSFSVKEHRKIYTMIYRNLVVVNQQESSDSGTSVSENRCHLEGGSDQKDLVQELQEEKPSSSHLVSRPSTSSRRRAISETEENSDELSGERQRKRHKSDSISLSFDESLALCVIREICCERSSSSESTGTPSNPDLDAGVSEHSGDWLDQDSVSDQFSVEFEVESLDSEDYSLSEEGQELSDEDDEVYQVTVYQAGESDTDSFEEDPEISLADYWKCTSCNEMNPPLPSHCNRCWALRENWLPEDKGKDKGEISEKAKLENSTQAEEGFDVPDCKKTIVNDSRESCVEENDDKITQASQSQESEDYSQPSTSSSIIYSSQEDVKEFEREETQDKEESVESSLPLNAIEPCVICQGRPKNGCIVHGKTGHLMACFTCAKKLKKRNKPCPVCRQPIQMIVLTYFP
# CSC inhib – blocks cancer stem cells. cancer stem cell-like cells viability, luminescence. inhibition, % at 7.5 µM. 300,000 compounds, 1.1% hits. AID 2717; in the data active = inhibition above about 75%; tested in HMLE shEcad cells
# MPTP block – blocks calcium-induced mitochondrial swelling; 360,000 compounds, 1.4% hits; isolated mouse mitochondria, Ca2+ swelling absorbance, 30 min; inhibition, % at 10 µM;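 active = inhibition of 50% or more, scaled per plate between neutral and stimulator controls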
# SKKanGAS inh – SKKanGAS growth inhibition; 300,000 compounds, 1.3% hits; inhibition, % at 7.5 µM; S. pyogenes SKKanGAS, kanamycin growth, BacTiter-Glo, 6 h;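 active = mean replicate score, as percent of positive control median, at least 50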;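 also: strain carries kanamycin resistance gene driven by streptokinase promoter and grows in 40 µg/ml kanamycin; loss of luminescence reflects streptokinase promoter inhibition or plain growth inhibition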
# NR3A LBD binder – modulators (binders) of human NR3A ligand-binding domain; NR3A LBD differential scanning fluorimetry, Tm shift; 0% = protein alone, 100% = glycine-bound protein; Tm shift relative to glycine control, % at 25 µM; 340,000 compounds, 2.5% hits;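 active = melting temperature shift of at least 10% of the positive control shift, at one fixed dose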
# Mdm2-MdmX conf – human Mdm2/MdmX binding inhibition, confirmed. inhibition, % at 8 µM. shares compounds with Mdm2-MdmX inh. 10,000 compounds, 55% hits. luminescent assay; in the data active = inhibition above about 40%
# FLuc counter – inhibits full-length luciferase, flagging false Mdm2/MdmX hits; shares compounds with Mdm2-MdmX inh; SaOS-2 full-length luciferase counterscreen, luminescence; inhibition, % at 8 µM; 6,200 compounds, 77% hits; AID 504607;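 active = mean inhibition at 8 µM reaching about 37%, which flags the compound as non-specific, limit read from the data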;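 also: p53-null SaOS-2 cells with luciferase driven by a doxycycline-inducible promoter; compound on cells about two nights before reading with doxycycline added after day one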
# Hits are given with their value; 0 = inactive; ? = inconclusive; - = no result shown.
SMILES,Beta cell apopt,Mdm2-MdmX inh,CSC inhib,MPTP block,SKKanGAS inh,NR3A LBD binder,Mdm2-MdmX conf,FLuc counter
CNc1nc(N)c([N+](=O)[O-])c(Nc2ccccc2OC)n1,-,65,-,0,0,0,0,71
O=C(NCc1ccc2c(c1)OCO2)c1nc(S(=O)(=O)Cc2ccccc2F)ncc1Cl,0,77.6,?,0,0,0,52.2,51.2
O=C(NNC(=O)C(c1ccccc1)c1ccccc1)c1ccccn1,0,66,0,0,0,0,66,42
Cc1ccc(Nc2nnc(SCC(=O)N(C)C3CCS(=O)(=O)C3)s2)cc1 (stereo not given),0,0,0,0,0,0,-,-
CCCn1c(CC)nc([N+](=O)[O-])c1Sc1ccc(C)cc1,0,63.7,0,0,0,0,0,-
COc1ccccc1NC(=O)C(C)N1C(=O)C2CCCCC2C1=O (stereo not given),0,0,0,0,-,0,-,-
COc1ccc(Nc2ccnc3ccccc23)cc1,0,65,0,0,0,0,57,0
COc1ccccc1-c1oc2ccccc2c1C#CC1(N)CCCCC1,0,74,130,0,-,0,0,-
CCCc1cc(C(=O)N2CCCC(Nc3ccc(C)c(C)c3)C2)n(C)n1 (stereo not given),0,0,0,0,0,0,-,-
C/C(=N\NC(=O)c1nnn(-c2nonc2N)c1C(C)C)c1cc(C)sc1C,0,0,0,0,0,0,-,-
O=C(/C=C/c1ccccc1)NC(=S)Nc1ccc2c3c(cccc13)CC2,0,59.4,0,0,0,0,0,-
CCS(=O)(=O)c1ncc(Cl)c(C(=O)Nc2ccc(S(=O)(=O)N3CCCC(C)C3)cc2)n1 (stereo not given),106,99,118,0,0,0,99,51
C=CCC[C@@H](Cc1ccc(F)cc1)C(=O)OC[C@@H](Cc1c[nH]c2ccccc12)NC(=O)[C@@H](CC=C)CC(=O)N(CCO)Cc1ccccc1,0,93.3,?,0,-,0,0,-
Cc1ccc(C)c(SCC(=O)Nc2cc(S(=O)(=O)N3CCOCC3)ccc2C)c1,-,0,-,0,-,0,-,-
CC1CCCN(c2ncnc3c2cnn3-c2ccc(Cl)cc2)C1 (stereo not given),0,95.8,0,0,0,0,95.4,42.4
O=C(NC1CCCC1)C1CC(O)CN1C(=O)Nc1ccccc1 (stereo not given),0,0,0,0,0,0,-,-
CCCCCCCCn1c(=O)c(C(=O)OC)c(N)c2ccccc21,117,75,0,0,0,0,0,-
Cc1nc(N2CCOCC2)nc(OCCN2CCOCC2)c1[N+](=O)[O-],0,0,0,0,0,0,-,-
CN(C)S(=O)(=O)c1cccc(COC(=O)CNC(=O)c2ccc(Br)o2)c1,-,0,-,0,-,0,-,-
c1ccc(Nc2ncnc3[nH]ncc23)cc1,0,0,0,0,0,0,-,-
COc1ccc(NC(=O)c2cc3c(CO)cnc(C)c3oc2=Nc2cccc(F)c2)c(OC)c1,0,72.1,0,0,0,0,74.5,0
Cc1ccc(/C=N/NC(=O)C2COc3ccccc3O2)s1 (stereo not given),0,53.0,0,0,0,0,76.5,57.3
Cc1cc(C)nc(NC(=O)c2csnn2)c1,0,0,0,0,0,0,-,-
COc1ccc2c(c1)O[C@@H](c1cccc(C(F)(F)F)c1)[C@H](O)C2=O,0,55,0,-,0,-,60,36
O=C(NC(=S)Nc1ccc(NC(=O)c2cccs2)cc1)c1cc2ccccc2o1,0,52,0,0,0,29,0,-
COc1ccc(-n2nc(C(=O)NCC(=O)NCc3ccc(F)cc3)c3ccccc3c2=O)cc1OC,0,80,-,0,0,0,0,-
CCC12C(=O)C(CC)(C(c3ccccc3)=C1c1ccccc1)[C@@H]1C(=O)N(c3ccccc3)C(=O)C12 (stereo not given in full),0,54,0,0,0,0,65,59
